According to the supplement of paper PMC10338343:
± gives the standard deviation.

Tests used:
[1] = test system: MILI (PIWIL2) piRISC loaded with L1MC piRNA (26 nt); experiment: pre-steady-state target cleavage rate (min^-1); guide: L1MC piRNA 5'p-UAACUAAAUACUAUGCAAGCUGUAGG; higher = faster piRNA-guided slicing of the target; conditions: auxiliary factor: 500 nM mouse GTSF1
Procedure, shortened: (§1)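 The pre-steady-state cleavage rate was obtained by Cleave-'n-Seq with a burst-and-steady-state fit. A transcribed, DNA-blocked target RNA library (0.1 nM) was mixed with 1 nM active affinity-purified piRISC carrying one synthetic guide, with or without 500 nM GTSF1 partner protein, in HEPES–potassium acetate buffer at 33 °C for 0–8 or 0–960 min. Uncleaved targets were sequenced and normalised to depth and to weakly complementary targets, with three trials pooled and k3 capped at 0.0001 min^-1.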

[2] = test system: EfPiwi piRISC loaded with L1MC piRNA (26 nt); experiment: pre-steady-state target cleavage rate (min^-1); auxiliary factor: 500 nM Ephydatia muelleri Gtsf1; guide: L1MC piRNA 5'p-UAACUAAAUACUAUGCAAGCUGUAGG; MIWI and MILI are mouse PIWI proteins and EfPiwi is from a freshwater sponge; tags in brackets are library labels; higher = faster piRNA-guided slicing of the target
Procedure, shortened: as §1

| Sequence | pre-steady-state target cleavage rate [1] | pre-steady-state target cleavage rate [2] |
| --- | --- | --- |
| UCCUCCUACAGCUUGCAUAGUAUUUACAUA | 0.177 ± 0.041 | 0.00441 ± 0.0028 |
| UCCUGCUUCAGCUUGCAUAGAAUUUAGUUA | 0.0587 ± 0.011 | 0.00544 ± 0.0015 |
| UCCUGCUACAGCUUGCUUAGUAUUUUGUUA | 0.156 ± 0.027 | 0.0127 ± 0.004 |
| UCCUGGAACACCUUGCAUAGUAUUUAGAUA | 0.183 ± 0.043 | 0.0026 ± 0.0026 |
| UCCUGGAACAGCUUGCAUAGUAUAAAGAAA | 0.0192 ± 0.0088 | 0.00217 ± 0.0021 |
| UCCUGGAUCAGCUUCCAUAGUAUUUAGUAA | 0.0353 ± 0.0094 | 0.00347 ± 0.0017 |
| UCCUCGUACAGCUUGCAUAGUAUUUACAAA | 0.105 ± 0.025 | 0.00271 ± 0.0024 |
| UCCUGGAACAGCUUGCAUAGUUUUUAGAAA | 0.0191 ± 0.007 | 0.00413 ± 0.0021 |
| UCCUGGUACAGGUUGCAUAGUAUUUAGAUA | 0.195 ± 0.054 | 0.00271 ± 0.0024 |
| UCCUCCUACAGCUUGCAUAGUAUUAUCAAA | 0.0973 ± 0.021 | 0.00273 ± 0.0027 |
| UCCUGCUACAGGAUGCAUAGUAUUUAGAAA | 0.0163 ± 0.0074 | 0.00248 ± 0.0014 |
| UCCUGGAUGAGCUUGCAUACUAUUUAGUAA | 0.00877 ± 0.0036 | 0.00227 ± 0.0018 |
| UCCUCCUACUGCUUGCAUAGUAUUUAGAUA | 0.085 ± 0.015 | 0.0056 ± 0.0026 |
| UCCUGGUACAGCUUGCAUAGUUAUUAGUAA | 0.01 ± 0.0044 | 0.00807 ± 0.0043 |
| UCCUGGAUGUCCUUGCAUAGUAUUUAGAAA | 0.0838 ± 0.021 | 0.00278 ± 0.0022 |
| UCCUGGAACAGCUUGCAUACUAUUUAGUAA | 0.0934 ± 0.025 | 0.00398 ± 0.0022 |
| UCCUGGAUCAGCUUGCAUUGUAUUUAGAAA | 0.0362 ± 0.013 | 0.00264 ± 0.0021 |
| UCCUCCUUCAGCUUGCAUAGUAUUUUCAAA | 0.115 ± 0.022 | 0.00259 ± 0.0024 |
| UCCUGGUACAGCUUGCAUACUAUUAAGUUA | 0.0468 ± 0.016 | 0.00282 ± 0.0022 |
| UCCUCCUACAGCUUGCAUAGUAUUAAGAUA | 0.125 ± 0.032 | 0.00411 ± 0.0022 |
